# Source: the supplement of paper PMC8728848
# Shown is part of a subset that was picked to be rich in the strongest signals.
# B1: DC-SIGN (Canis lupus), XP_853402 (protein)
# chain: AGLCRPCPWKWELFQESCYFFSQTQNTWKESISACQNLRAQLVIINSTEEQKFLKSWNTRNNQRTWIGLSDHHNEGSWKWVDNTPLQLSFWKEGEPNNHGDEDCVELYSDGWNDNRCSTENFWICKKPSSPCPGPGLNDIFEAQKIEWHE
# Tests used:
# Assay in all cases: glycan array binding signal (z-score within array); higher = stronger binding
# Details in all cases: glycan notation: IUPAC condensed, linker removed
# [1] = molecular target: Fuc(a1-2)Gal(b1-3)[Fuc(a1-4)]GlcNAc(b1-2)Man(a1-3)[Fuc(a1-2)Gal(b1-3)[Fuc(a1-4)]GlcNAc(b1-2)Man(a1-6)]Man(b1-4)GlcNAc(b1-4)GlcNAc
# Procedure, shortened: (§1)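 Negative Z-scores can be read as non-binding. The Z-score is calculated within each array and then averaged across arrays of one protein sequence at different concentrations or buffers and across linkers. Arrays, 3228 in all, were curated from the Consortium for Functional Glycomics database and kept only where the protein sequence was available.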
# [2] = molecular target: Fuc(a1-2)[GalNAc(a1-3)]Gal(b1-4)GlcNAc
# Procedure, shortened: as §1
# [3] = molecular target: Fuc(a1-3)GlcNAc
# Procedure, shortened: as §1
# [4] = molecular target: Fuc(a1-3)[Gal(b1-4)]GlcNAc(b1-2)Man(a1-3)[Fuc(a1-3)[Gal(b1-4)]GlcNAc(b1-2)Man(a1-6)]Man(b1-4)GlcNAc(b1-4)GlcNAc
# Procedure, shortened: as §1
# [5] = molecular target: Fuc(a1-3)[Gal(b1-4)]GlcNAc(b1-4)Gal(b1-4)[Fuc(a1-3)]GlcNAc
# Procedure, shortened: as §1
# [6] = molecular target: Gal(a1-3)[Gal(a1-4)]Gal(b1-4)GlcNAc
# Procedure, shortened: as §1
# [7] = molecular target: Gal(b1-2)Gal
# Procedure, shortened: as §1
# [8] = molecular target: Gal(b1-3)GlcNAc(b1-3)Gal(b1-4)Glc
# Procedure, shortened: as §1
# [9] = molecular target: Gal(b1-3)[Fuc(a1-4)]GlcNAc(b1-2)Man(a1-3)[Gal(b1-3)[Fuc(a1-4)]GlcNAc(b1-2)Man(a1-6)]Man(b1-4)GlcNAc(b1-4)[Fuc(a1-6)]GlcNAc
# Procedure, shortened: as §1
# [10] = molecular target: Gal(b1-3)[Neu5Ac(a2-6)]GalNAc
# Procedure, shortened: as §1
# [11] = molecular target: Gal(b1-4)GalNAc(b1-3)[Fuc(a1-2)]Gal(b1-4)GlcNAc
# Procedure, shortened: as §1
# [12] = molecular target: Gal3S(b1-3)GlcNAc
# Procedure, shortened: as §1
# [13] = molecular target: GlcNAc(a1-4)Gal(b1-3)GlcNAc
# Procedure, shortened: as §1
# [14] = molecular target: GlcNAc(a1-4)Gal(b1-4)GlcNAc(b1-3)Gal(b1-4)GlcNAc(b1-3)Gal(b1-4)GlcNAc
# Procedure, shortened: as §1
# [15] = molecular target: GlcNAc(a1-4)Gal(b1-4)GlcNAc(b1-3)Gal(b1-4)[Fuc(a1-3)]GlcNAc(b1-3)Gal(b1-4)[Fuc(a1-3)]GlcNAc
# Procedure, shortened: as §1
# [16] = molecular target: GlcNAc(a1-6)Gal(b1-4)GlcNAc
# Procedure, shortened: as §1
# [17] = molecular target: GlcNAc(b1-3)[GlcNAc(b1-6)]Gal(b1-4)GlcNAc
# Procedure, shortened: as §1
# [18] = molecular target: GlcNAc(b1-4)GlcNAc(b1-4)GlcNAc(b1-4)GlcNAc(b1-4)GlcNAc
# Procedure, shortened: as §1
# [19] = molecular target: Man(a1-2)Man(a1-2)Man(a1-3)Man
# Procedure, shortened: as §1
# [20] = molecular target: Man(a1-2)Man(a1-3)[Man(a1-2)Man(a1-6)]Man
# Procedure, shortened: as §1
# [21] = molecular target: Man(a1-2)Man(a1-3)[Man(a1-2)Man(a1-6)]Man(a1-6)[Man(a1-2)Man(a1-2)Man(a1-3)]Man
# Procedure, shortened: as §1
# [22] = molecular target: Man(a1-2)Man(a1-3)[Man(a1-2)Man(a1-6)]Man(a1-6)[Man(a1-2)Man(a1-2)Man(a1-3)]Man(b1-4)GlcNAc(b1-4)GlcNAc
# Procedure, shortened: as §1
# [23] = molecular target: Man(a1-3)[Man(a1-6)]Man(a1-6)[Man(a1-2)Man(a1-3)]Man(b1-4)GlcNAc(b1-4)GlcNAc
# Procedure, shortened: as §1
# [24] = molecular target: Man(a1-3)[Man(a1-6)]Man(a1-6)[Man(a1-3)]Man(b1-4)GlcNAc(b1-4)GlcNAc
# Procedure, shortened: as §1
# [25] = molecular target: Neu5Ac(a2-3)Gal(b1-4)GlcNAc
# Procedure, shortened: as §1
# [26] = molecular target: Neu5Ac(a2-3)Gal(b1-4)GlcNAc6S
# Procedure, shortened: as §1
# [27] = molecular target: Neu5Ac(a2-3)Gal(b1-4)[Fuc(a1-3)]GlcNAc
# Procedure, shortened: as §1
# [28] = molecular target: Neu5Ac(a2-3)Gal(b1-4)[Fuc(a1-3)]GlcNAc(b1-6)[Gal(b1-3)]GalNAc
# Procedure, shortened: as §1
# [29] = molecular target: Neu5Ac(a2-3)[GalNAc(b1-4)]Gal(b1-4)GlcNAc
# Procedure, shortened: as §1
# [30] = molecular target: Neu5Ac(a2-6)Gal(b1-4)GlcNAc(b1-2)Man(a1-3)[GlcNAc(b1-2)Man(b1-4)GlcNAc(b1-2)Man(a1-6)]Man(b1-4)GlcNAc(b1-4)GlcNAc
# Procedure, shortened: as §1
# [31] = molecular target: Neu5Ac(a2-6)Gal(b1-4)GlcNAc6S
# Procedure, shortened: as §1
# [32] = molecular target: Neu5Ac(b2-6)Gal(b1-4)GlcNAc
# Procedure, shortened: as §1
# [33] = molecular target: Neu5Gc(a2-3)Gal(b1-4)Glc
# Procedure, shortened: as §1
binder,measurement,setting,value
B1,glycan array binding signal (z-score),[1],0.148
same,glycan array binding signal (z-score),[2],-0.137
same,glycan array binding signal (z-score),[3],0.009
same,glycan array binding signal (z-score),[4],-0.157
same,glycan array binding signal (z-score),[5],0.044
same,glycan array binding signal (z-score),[6],-0.15
same,glycan array binding signal (z-score),[7],-0.033
same,glycan array binding signal (z-score),[8],-0.172
same,glycan array binding signal (z-score),[9],5.73
same,glycan array binding signal (z-score),[10],-0.216
same,glycan array binding signal (z-score),[11],-0.176
same,glycan array binding signal (z-score),[12],-0.026
same,glycan array binding signal (z-score),[13],0.018
same,glycan array binding signal (z-score),[14],-0.272
same,glycan array binding signal (z-score),[15],1.73
same,glycan array binding signal (z-score),[16],-0.105
same,glycan array binding signal (z-score),[17],-0.336
same,glycan array binding signal (z-score),[18],-0.267
same,glycan array binding signal (z-score),[19],7.92
same,glycan array binding signal (z-score),[20],3.37
same,glycan array binding signal (z-score),[21],7.69
same,glycan array binding signal (z-score),[22],4.83
same,glycan array binding signal (z-score),[23],11.8
same,glycan array binding signal (z-score),[24],0.127
same,glycan array binding signal (z-score),[25],-0.217
same,glycan array binding signal (z-score),[26],-0.127
same,glycan array binding signal (z-score),[27],-0.257
same,glycan array binding signal (z-score),[28],-0.407
same,glycan array binding signal (z-score),[29],-0.085
same,glycan array binding signal (z-score),[30],-0.249
same,glycan array binding signal (z-score),[31],-0.341
same,glycan array binding signal (z-score),[32],-0.361
same,glycan array binding signal (z-score),[33],-0.065
